Laboratory results reported in the supplement of paper PMC12067926.

How the values were obtained:
Assay in all cases: relative growth (AUC of 72 h growth curve relative to DMSO control, dAUC) (ratio); higher = more growth (less inhibition), active = hit call of the paper
Conditions in all cases: 20 µM;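 active = growth AUC significantly below the DMSO wells by Dunnett test; inactive = the rest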
[1] = tested on: Prolinoborus 1 (Prolinoborus fasciculus)
Outline: (§1)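 Whole sediment communities and bacterial isolates from Icelandic stream sediments and Silwood Park soil were brought to carrying capacity in Luria–Bertani medium. They were then diluted 1:100 into 96-well plates with each chemical at 20 µM in 1% DMSO, and A600 was recorded every hour for 72 h. The area under each growth curve, integrated by spline, was averaged across three biological replicates. This figure, divided by the mean of the DMSO controls, gives relative growth (dAUC).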

[2] = tested on: Pseudomonas 1 (Pseudomonas baetica)
Outline: as §1

[3] = tested on: Pseudomonas 2 (Pseudomonas vancouverensis)
Outline: as §1

[4] = tested on: Pseudomonas 3 (Pseudomonas mandelii)
Outline: as §1

[5] = tested on: Pseudomonas 4 (Pseudomonas peli)
Outline: as §1

[6] = tested on: Pseudomonas 5 (Pseudomonas baetica)
Outline: as §1

[7] = tested on: Pseudomonas 6 (Pseudomonas sp.)
Outline: as §1

[8] = tested on: Rhizobium 1 (Rhizobium herbae)
Outline: as §1

[9] = tested on: Serratia 1 (Serratia sp. 2015-2462-01)
Outline: as §1

[10] = tested on: Sphingomonas 2 (Sphingomonas sp.)
Outline: as §1

SMILES	relative growth [1]	relative growth [2]	relative growth [3]	relative growth [4]	relative growth [5]	relative growth [6]	relative growth [7]	relative growth [8]	relative growth [9]	relative growth [10]
Cc1cc(C2CC2)nc(Nc2ccccc2)n1	1.03 (inactive)	1.11 (inactive)	1 (inactive)	1.03 (inactive)	0.976 (inactive)	0.991 (inactive)	0.966 (inactive)	1.06 (inactive)	0.969 (inactive)	0.951 (inactive)
C/C(=N\C#N)N(C)Cc1ccc(Cl)nc1	0.963 (inactive)	0.967 (inactive)	1 (inactive)	0.987 (inactive)	0.991 (inactive)	1.03 (inactive)	0.981 (inactive)	1.11 (inactive)	0.976 (inactive)	1.03 (inactive)
COc1cc(OC)nc(NC(=O)NS(=O)(=O)c2ncccc2C(=O)N(C)C)n1	0.999 (inactive)	0.988 (inactive)	1 (inactive)	1.01 (inactive)	0.993 (inactive)	0.996 (inactive)	0.943 (inactive)	0.992 (inactive)	1 (inactive)	1 (inactive)
COc1ccc(-c2ccccc2)cc1NNC(=O)OC(C)C	0.918 (inactive)	1.14 (inactive)	0.964 (inactive)	1.05 (inactive)	0.951 (inactive)	1.08 (inactive)	1.17 (inactive)	0.865 (inactive)	0.932 (inactive)	0.92 (inactive)
N#Cc1c(Cl)c(Cl)c(Cl)c(C#N)c1Cl	1.04 (inactive)	0.975 (inactive)	0.972 (inactive)	0.967 (inactive)	1 (inactive)	1.01 (inactive)	1.1 (inactive)	0.17 (active)	0.92 (inactive)	0.0279 (active)
O=C(NC(=O)c1c(F)cccc1F)Nc1ccc(Cl)cc1	0.965 (inactive)	1.06 (inactive)	1.01 (inactive)	1.04 (inactive)	1.02 (inactive)	1.01 (inactive)	1.05 (inactive)	1.06 (inactive)	0.988 (inactive)	1.02 (inactive)
CC[C@H]1CCC[C@H](O[C@H]2CC[C@H](N(C)C)[C@@H](C)O2)[C@@H](C)C(=O)C2=C[C@@H]3[C@@H](C=C(C)[C@@H]4C[C@@H](O[C@@H]5O[C@@H](C)[C@H](OC)[C@@H](OC)[C@H]5OC)C[C@@H]34)[C@@H]2CC(=O)O1.CC[C@H]1CCC[C@H](O[C@H]2CC[C@H](N(C)C)[C@@H](C)O2)[C@@H](C)C(=O)C2=C[C@H]3[C@@H]4C[C@H](O[C@@H]5O[C@@H](C)[C@H](OC)[C@@H](OC)[C@H]5OC)C[C@H]4C=C[C@H]3C2CC(=O)O1	0.832 (inactive)	1.14 (inactive)	0.981 (inactive)	1.04 (inactive)	1.05 (inactive)	1.06 (inactive)	1.01 (inactive)	0.89 (inactive)	1.1 (inactive)	1 (inactive)
CCc1nn(C)c(C(=O)NCc2ccc(Oc3ccc(C)cc3)cc2)c1Cl	0.978 (inactive)	1.08 (inactive)	1.02 (inactive)	1.01 (inactive)	0.987 (inactive)	1.01 (inactive)	1.05 (inactive)	0.941 (inactive)	1.07 (inactive)	1.04 (inactive)
CCOP(=S)(OCC)Oc1cc(C)nc(C(C)C)n1	0.91 (inactive)	0.877 (inactive)	1.01 (inactive)	1.04 (inactive)	0.919 (inactive)	0.98 (inactive)	1.12 (inactive)	0.904 (inactive)	0.958 (inactive)	0.988 (inactive)
CO/C=C(/C(=O)OC)c1ccccc1Oc1cc(Oc2ccccc2C#N)ncn1	0.973 (inactive)	1.07 (inactive)	1.02 (inactive)	1.06 (inactive)	1.03 (inactive)	1.03 (inactive)	1.08 (inactive)	0.967 (inactive)	0.967 (inactive)	1.09 (inactive)
CN(C)C(CSS(=O)(=O)O)CSS(=O)(=O)O	0.961 (inactive)	1.14 (inactive)	0.994 (inactive)	1.08 (inactive)	0.978 (inactive)	1.04 (inactive)	1.1 (inactive)	0.931 (inactive)	0.953 (inactive)	0.893 (inactive)
COC(=O)N(OC)c1ccccc1COc1ccn(-c2ccc(Cl)cc2)n1	1.01 (inactive)	1.13 (inactive)	1.04 (inactive)	1.03 (inactive)	1 (inactive)	1.02 (inactive)	1.15 (inactive)	0.863 (inactive)	0.984 (inactive)	1.05 (inactive)
N#Cc1c[nH]cc1-c1cccc2c1OC(F)(F)O2	0.978 (inactive)	0.952 (inactive)	1 (inactive)	1.03 (inactive)	0.945 (inactive)	0.971 (inactive)	1.04 (inactive)	0.932 (inactive)	0.942 (inactive)	0.957 (inactive)
CCCCOC(=O)[C@H](C)Oc1ccc(Oc2ccc(C#N)cc2F)cc1	1.02 (inactive)	0.985 (inactive)	1.08 (inactive)	1.07 (inactive)	0.967 (inactive)	1.06 (inactive)	1.17 (inactive)	1.07 (inactive)	1 (inactive)	1.1 (inactive)
CS(=O)(=O)c1ccc(C(=O)C2C(=O)CCCC2=O)c([N+](=O)[O-])c1	0.983 (inactive)	1.06 (inactive)	1.02 (inactive)	1.03 (inactive)	1.05 (inactive)	0.998 (inactive)	0.96 (inactive)	1.15 (inactive)	1 (inactive)	1.1 (inactive)
Oc1ccccc1-c1ccccc1	0.977 (inactive)	1.03 (inactive)	0.98 (inactive)	1.01 (inactive)	0.935 (inactive)	1.05 (inactive)	1.14 (inactive)	0.989 (inactive)	0.959 (inactive)	0.969 (inactive)
Cc1cccc2sc3nncn3c12	1.01 (inactive)	1.18 (inactive)	0.997 (inactive)	1.03 (inactive)	0.947 (inactive)	1.04 (inactive)	1.1 (inactive)	0.846 (inactive)	0.947 (inactive)	0.944 (inactive)
ClC1C(Cl)C(Cl)C(Cl)C(Cl)C1Cl (stereo not given)	0.987 (inactive)	1.04 (inactive)	0.993 (inactive)	0.99 (inactive)	0.982 (inactive)	1.04 (inactive)	1.02 (inactive)	0.826 (inactive)	0.97 (inactive)	0.949 (inactive)
Nc1c([N+](=O)[O-])ccc(Oc2ccccc2)c1Cl	0.962 (inactive)	1.15 (inactive)	0.982 (inactive)	1.03 (inactive)	0.949 (inactive)	1.02 (inactive)	1.15 (inactive)	0.888 (inactive)	0.946 (inactive)	0.871 (inactive)
O=C(Nc1ccc(F)cc1F)c1cccnc1Oc1cccc(C(F)(F)F)c1	1.03 (inactive)	1.09 (inactive)	1.01 (inactive)	1.05 (inactive)	1.01 (inactive)	1.06 (inactive)	1.13 (inactive)	0.66 (inactive)	1.02 (inactive)	1.16 (inactive)
Oc1ccc(Cl)cc1Cc1cc(Cl)ccc1O	0.0645 (active)	0.805 (inactive)	0.755 (active)	0.8 (active)	0.674 (active)	0.817 (active)	0.922 (inactive)	0.0117 (active)	0.46 (active)	0.0145 (active)
Fc1ccc(Oc2ccnc3cc(Cl)cc(Cl)c23)cc1	1.03 (inactive)	1.07 (inactive)	1.02 (inactive)	1.06 (inactive)	1.07 (inactive)	1.01 (inactive)	1.06 (inactive)	0.992 (inactive)	1.01 (inactive)	0.975 (inactive)
CCN(CC)c1nc(C)cc(OP(=S)(OC)OC)n1	1.01 (inactive)	1 (inactive)	1 (inactive)	1 (inactive)	0.979 (inactive)	0.988 (inactive)	1.03 (inactive)	1.05 (inactive)	0.994 (inactive)	0.839 (inactive)
CCc1cnc(C2=NC(C)(C(C)C)C(=O)N2)c(C(=O)O)c1 (stereo not given)	0.973 (inactive)	0.912 (inactive)	0.944 (inactive)	1.01 (inactive)	0.967 (inactive)	1.01 (inactive)	1.04 (inactive)	0.975 (inactive)	0.958 (inactive)	1.03 (inactive)
COP(=O)(OC)OC=C(Cl)Cl	0.895 (inactive)	1.08 (inactive)	0.963 (inactive)	1.04 (inactive)	0.963 (inactive)	1.01 (inactive)	0.982 (inactive)	1.01 (inactive)	0.96 (inactive)	0.823 (inactive)
N#Cc1nn(-c2c(Cl)cc(C(F)(F)F)cc2Cl)c(N)c1[S+]([O-])C(F)(F)F (stereo not given)	0.897 (inactive)	0.913 (inactive)	0.948 (inactive)	0.94 (inactive)	0.987 (inactive)	1.01 (inactive)	0.962 (inactive)	0.971 (inactive)	0.96 (inactive)	0.983 (inactive)
CC[C@H](C)C1O[C@]2(C=C[C@@H]1C)C[C@@H]1C[C@@H](C/C=C(\C)[C@@H](O[C@H]3C[C@H](OC)[C@@H](O[C@H]4C[C@H](OC)[C@H](NC)[C@H](C)O4)[C@H](C)O3)[C@@H](C)/C=C/C=C3\CO[C@@H]4[C@H](O)C(C)=C[C@@H](C(=O)O1)[C@]34O)O2 (stereo not given in full)	0.605 (active)	0.957 (inactive)	0.971 (inactive)	1.08 (inactive)	0.98 (inactive)	1.16	1.19 (inactive)	0.8 (inactive)	1.16	0.373 (active)
CC1(C)CON(Cc2ccccc2Cl)C1=O	0.954 (inactive)	1.01 (inactive)	0.981 (inactive)	1.06 (inactive)	0.975 (inactive)	1.06 (inactive)	1.13 (inactive)	0.983 (inactive)	0.94 (inactive)	1.15 (inactive)
